The values below come from PubChem BioAssay AID624500 (National Center for Advancing Translational Sciences (NCATS), 2012).

SMILES strings stand for the structures. Inconclusive results are not listed. Active and inactive are the calls of the source. Calls come from the whole dose curve; as a rule, active = well fitted inhibition curve with a large enough effect; inconclusive = small, poorly fitted or top-dose-only effect; inactive = flat fitted curve, though single readings scatter.

The target in the test is D(3) dopamine receptor (Homo sapiens) (UniProt P35462). The test can be described thus: HTS Assay for Allosteric Antagonists of the Human D2 Dopamine Receptor: SAR in D3 Beta Arrestin Assay. As to conditions: DiscoveRx PathHunter D3 beta-arrestin, luminescence, 90 min; series mostly up to 57.1 µM. An excerpt: There is great interest in identifying small molecule ligands for G-protein coupled receptors (GPCRs) as nearly 50% of all FDA-approved drugs target these important receptor proteins. […] Amongst the dopamine receptors (DARs), the D2 is arguably one of the most validated drug targets in neurology and psychiatry. For instance, all receptor-based antiparkinsonian drugs primarily work via stimulating the D2 DAR, whereas all FDA-approved antipsychotic agents are antagonists of this receptor. The D2 DAR is also therapeutically targeted in other disorders such as restless legs syndrome, tardive dyskinesia, Tourette's syndrome, and hyperprolactinemia. […] This is an selectivity assay to test the lead compounds against the D3 receptor, using a beta arrestin assay. NIH Molecular Libraries Probe Production Network [MLPCN] NIH Chemical Genomics Center [NCGC] Grant: NS0676421 PI Name: David Sibley, National Institutes of Neurological Disorders and Stroke
D(3) dopamine receptor (Homo sapiens), sequence (P35462 whole entry, looked up): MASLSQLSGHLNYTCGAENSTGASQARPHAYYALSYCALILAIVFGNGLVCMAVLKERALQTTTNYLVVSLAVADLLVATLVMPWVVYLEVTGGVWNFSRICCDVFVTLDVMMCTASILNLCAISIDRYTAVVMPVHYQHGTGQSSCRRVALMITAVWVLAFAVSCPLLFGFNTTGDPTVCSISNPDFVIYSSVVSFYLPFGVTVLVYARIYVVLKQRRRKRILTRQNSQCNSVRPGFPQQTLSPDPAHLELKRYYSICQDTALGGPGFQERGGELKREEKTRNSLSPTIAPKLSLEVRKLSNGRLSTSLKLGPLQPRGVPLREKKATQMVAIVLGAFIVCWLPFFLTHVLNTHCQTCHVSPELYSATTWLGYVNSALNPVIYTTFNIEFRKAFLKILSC
DiscoveRx D3 cells were thawed from frozen stock and seeded at 2,100 cells/ 3 uL/well media (DiscoveRx Plating Reagent 2) with MultiDrop Combi dispenser (Thermo Scientific, Logan, UT) onto white tissue culture treated 1536-well Aurora plates (Brooks Automation, Chelmsford, MA) and allowed to attach overnight at 37 deg C, 5% CO2. Next, 23 nL/well of compound solutions in DMSO were added with a pintool transfer (Kalypsis, San Diego, CA). As the positive control, 1 uL/well dopamine (EC100, 57 uM final concentration) diluted in buffer (HBSS + 10 mM HEPES + SMB + 0.1% Tween-20) was dispensed to 1 column of each plate. The rest of the plate was dispensed with buffer only, 1 uL/well as well. The cells were stimulated by compounds or dopamine control for 90 minutes at 37 deg C, 5% CO2, after which 1.5 ul/well of DiscoveRx detection reagent was added with BioRAPTR FRD dispenser. The detection reagent was prepared by mixing of Galacton Star Substrate, Emerald II solution and PathHunter buffer (supplied by the assay kit) together at 1:5:19 proportion accordingly just prior to dispensing. The plates were incubated at ambient temperature for 1 hour and then the luminescent signal was read on ViewLux plate reader (PerkinElmer, Waltham, MA).
With `CN1C(=O)c2ccccc2[S@](=O)c2ccc(C(=O)NCc3ccc(Cl)cc3)cc21`, the Potency was 10.2 µM (active). The value for `CN1C(=O)c2ccccc2[S@](=O)c2ccc(C(=O)NCc3cccnc3)cc21` was 14.5 µM (active). For `CCN1C(=O)c2ccccc2S(=O)c2ccc(C(=O)NCc3ccc(OC)cc3)cc21` (stereo not drawn), the Potency is 5.76 µM (active). `CCN1C(=O)c2ccccc2[S@](=O)c2ccc(C(=O)NCc3ccc(C#N)cc3)cc21`: the Potency is 1.62 µM (active). With `OC1(c2ccc(Cl)cc2)CCN(Cc2c[nH]c3ccccc23)CC1`, the Potency was 0.0646 µM (active). Consider `CN1C(=O)c2ccccc2[S@](=O)c2ccc(C(=O)NCc3ccc(Br)cc3)cc21`, for which the Potency was 4.58 µM (active). On to `CN1C(=O)c2ccccc2[S@@](=O)c2ccc(C(=O)NCCc3cccs3)cc21`, for which the Potency result was “inactive”. As to `CCN1C(=O)c2ccccc2[S@](=O)c2ccc(C(=O)NCc3ccc(OC)cc3)cc21`, the Potency is 2.89 µM (active). As for `CN1C(=O)c2ccccc2[S@](=O)c2ccc(C(=O)NCCN3CCCC3)cc21`, the Potency is 4.58 µM (active). For the compound `CN1C(=O)c2ccccc2[S@](=O)c2ccc(C(=O)NCCc3cccs3)cc21`, the Potency is 12.9 µM (active). As to `CCN1C(=O)c2ccccc2[S@](=O)c2ccc(C(=O)N[C@H](C)c3ccc(Br)cc3)cc21`, the Potency was 9.13 µM (active). For `CCN1C(=O)c2ccccc2[S@](=O)c2ccc(C(=O)NCc3ccc(F)cc3)cc21`, the Potency is 3.24 µM (active). The result for `CN1C(=O)c2ccccc2S(=O)c2ccc(C(=O)NCCc3cccs3)cc21` (stereo not drawn) reads 20.4 µM (active).
